PubChem BioAssay (NCATS)
Results filed as inconclusive are left out. Entries that show only a call come without a potency. Unmarked numbers belong to inactive results. The source made the active and inactive calls. Calls come from the whole dose curve; as a rule, active = well fitted inhibition curve with a large enough effect; inconclusive = small, poorly fitted or top-dose-only effect; inactive = no such curve, though single readings can be large or run the other way. Where a SMILES comes first, the peptide text is derived from it. The star is where a group is joined. βNA = c1ccc2cc(N*)ccc2c1; Cbz = O=C(OCc1ccccc1)*

What was measured:
[1] = test system: Zika virus NS2B-NS3 protease (unlinked complex); assay: Primary screen GU Rhodamine qHTS for Zika virus inhibitors: Unlinked NS2B-NS3 protease assay (AID 1347159); conditions: Recombinant ZIKV NS2B-NS3 protease, Rhodamine110 substrate fluorescence; series mostly up to 107 µM; note: nearly all actives have a fitted effect of over 60% in size
Method in brief: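 Compounds, tested up to 114 microM, were incubated for 15 minutes with 25 nM unlinked NS2B-NS3 protease at pH 8.0. Cleavage of 1.5 microM Rhodamine110 substrate was then followed by fluorescence for 15 minutes.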

[2] = test system: Zika virus NS2B-NS3 protease (linked construct); assay: Primary screen NINDS Rhodamine qHTS for Zika virus inhibitors (AID 1347160); conditions: purified NS2B-NS3 protease, Rhodamine110 substrate fluorescence; series mostly up to 33.1 µM; note: nearly all actives have a fitted effect of over 55% in size
Method in brief: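 Percent inhibition, normalized to uninhibited and enzyme-free controls, is fitted to a 4-parameter Hill equation. Fluorescence change comes from a 15-min cleavage of 1.5 microM bis-peptide Rhodamine110 substrate by 25 nM linked NS2B-NS3 at room temperature.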
Potency is the fitted concentration of half-maximal effect.

SMILES	Potency [1]	Potency [2]	activity change, negative = inhibition [1]	outcome [2]
OCC1=C[C@@H](O)[C@@H]2C=CO[C@@H](O[C@@H]3O[C@H](CO)[C@@H](O)[C@H](O)[C@H]3O)[C@H]12	inactive	inactive	–	–
CC(C)C1NC(=O)CNC(=O)C2CCCN2C(=O)C(Cc2c[nH]c3ccccc23)NC(=O)CNC(=O)C(Cc2ccc(O)cc2)NC(=O)CNC1=O (configuration not stated) (cyclo(GVGYGWP); configuration not given here)	inactive	inactive	–	–
CC1(C)CC[C@]2(C(=O)O)CC[C@]3(C)C(=CCC4[C@@]5(C)C[C@@H](O)[C@H](O)[C@](C)(CO)C5CC[C@]43C)[C@@H]2[C@@H]1O (some centres not stated)	inactive	inactive	–	–
CC1(C)CC[C@]2(C(=O)OC3OC(CO)C(O)C(O)C3O)CC[C@]3(C)C(=CCC4[C@@]5(C)C[C@@H](O)[C@H](OC6OC(C(=O)O)C(O)C(O)C6O)C(C)(C)C5CC[C@]43C)[C@@H]2C1 (some centres not stated)	inactive	inactive	–	–
COc1cccc(OC)c1-c1ccc(C[C@H](NC(=O)c2c(Cl)cccc2Cl)C(=O)O)cc1	inactive	inactive	–	–
COC1OC(OC)C(O)(CCC2(C)C(C)CCC3(C)C2CC(O)C(O)C32CO2)C1O (configuration not stated)	inactive	inactive	–	–
COC(=O)C(CC1(OC(=O)C(C)C)c2ccccc2N2C(=O)C(C)(C)N(O)C21)n1cnc2ccccc2c1=O (configuration not stated)	inactive	inactive	–	–
C=C(C)[C@@H]1CC[C@]2(C(=O)O)CC[C@]3(C)C(CCC4[C@]5(C)C(CC[C@]43C)C(C)(C)[C@@H](O)[C@@H]5C(=O)O)C12 (some centres not stated)	inactive	inactive	–	–
C/C=C(\C)C(=O)OC[C@H]1O[C@@H](O[C@H]2[C@@H](O[C@H]3O[C@H](COC(=O)/C(C)=C/C)[C@@H](O)[C@H](O)[C@H]3O[C@@H]3O[C@H](COC(=O)/C(C)=C/C)[C@@H](O)[C@H](OC(=O)/C(C)=C/C)[C@H]3O)O[C@H](COC(=O)/C(C)=C/C)[C@@H](O)[C@@H]2O)[C@H](O)[C@@H](O)[C@@H]1O	inactive	inactive	–	–
COC(O)(CC(C)C)C1Oc2cc(C)[nH]c(=O)c2O1 (configuration not stated)	inactive	inactive	–	–
CC(C)=CCC[C@](C)(O[C@@H]1O[C@H](CO[C@@H]2O[C@@H](CO)[C@H](O)[C@H]2O[C@@H]2OC[C@@H](O)[C@H](O)[C@H]2O)[C@@H](O)[C@H](O)[C@H]1O)[C@H]1CC[C@]2(C)[C@@H]1[C@H](O)CC1[C@@]3(C)CC[C@H](O[C@@H]4O[C@H](CO)[C@@H](O)[C@H](O)[C@H]4O[C@@H]4O[C@H](CO)[C@@H](O)[C@H](O)[C@H]4O)C(C)(C)C3CC[C@]12C (some centres not stated)	–	–	0.816% [at 19.1 µM]	inactive [at 10.7 µM]
CC1(C)CC[C@]2(C(=O)O[C@@H]3O[C@H](CO)[C@@H](O)[C@H](O)[C@H]3O)CC[C@]3(C)C(=CCC4[C@@]5(C)CC[C@H](O[C@H]6O[C@H](CO)[C@@H](O)[C@H](O[C@@H]7O[C@H](CO)[C@@H](O)[C@H](O)[C@H]7O)[C@H]6O)C(C)(C)C5CC[C@]43C)[C@@H]2C1 (some centres not stated)	inactive	inactive	–	–
COc1cc2c(cc1O)C(c1ccc(O)cc1)C(C)C(C)C2 (configuration not stated)	39.8 µM (active)	inactive	–	–
C=C1CC[C@@]2(OC1)O[C@H]1CC3[C@@H]4CC=C5C[C@H](O[C@H]6OC[C@@H](O)C(O)[C@@H]6O[C@@H]6O[C@@H](C)[C@H](O)[C@@H](O[C@@H]7O[C@H](CO)[C@@H](O)[C@H](O)[C@H]7O)[C@H]6O)C[C@@H](O)[C@]5(C)C4CC[C@]3(C)[C@H]1[C@@H]2C (some centres not stated)	inactive	inactive	–	–
C=C1[C@@H]2CC[C@@]3(C)[C@H](c4ccoc4)OC(=O)C[C@]13O[C@H]1CC(=O)C(C)(C)[C@H](C(O)C(=O)OC)[C@]12C (some centres not stated)	inactive	inactive	–	–
CC(=O)O[C@@H]1[C@H](O[C@@H]2O[C@H](CO)[C@@H](O)[C@H](O)[C@H]2O)[C@@H](O[C@@H]2O[C@@H](C)[C@H](O)[C@@H](O[C@@H]3O[C@H](CO)[C@@H](O)[C@H](O)[C@H]3O)[C@H]2O)[C@H](OC(=O)[C@]23CCC(C)(C)C[C@H]2C2=CCC4[C@@]5(C)C[C@H](O)[C@H](O[C@@H]6O[C@H](C(=O)O)[C@@H](O)[C@H](O)[C@H]6O)[C@@](C)(C(=O)O)C5CC[C@@]4(C)[C@]2(C)CC3)O[C@@H]1C (some centres not stated)	–	inactive	16.2% [at 19.1 µM]	–
COc1c(C)c(OCC=C(C)C)cc2c1CNC2=O	inactive	inactive	–	–
CCC/C=C1\OC(=O)C2=C1CCC(O)C2O (configuration not stated)	inactive	inactive	–	–

SMILES	Potency [1]	Potency [2]	activity change, negative = inhibition [1]	outcome [2]
C/C=C(\C)C(=O)OC1C(C)C2(O)C3C=C(C)C(=O)C3CC(CO)=CC2C2C(C)(C)C12OC(C)=O (configuration not stated)	inactive	inactive	–	–
CC1(O)CCC2C(C3C1CCC3(C)O)C2(C)C (configuration not stated)	inactive	inactive	–	–
Cc1nnc(-c2ccc3occ(-c4ccc(S(C)=O)cc4)c3c2)o1 (configuration not stated)	inactive	inactive	–	–
COc1ccc(/C=C/C(=O)O[C@@H]2[C@@H](OC(C)=O)[C@@H](OC(C)=O)[C@H](O[C@H]3[C@@H]4C=CO[C@@H](O[C@@H]5O[C@H](CO)[C@@H](O)[C@H](O)[C@H]5O)[C@@H]4[C@@]4(CO)O[C@@H]34)O[C@H]2C)cc1	inactive	inactive	–	–
COc1c(O[C@@H]2O[C@H](CO)[C@@H](O)[C@H](O)[C@H]2O)c(CCC(=O)O)cc2ccoc12	inactive	inactive	–	–
CC1=CC(=O)C2C(C)(C)CCC[C@]2(C)[C@H]1CC[C@H](C)CC(=O)O (some centres not stated)	inactive	inactive	–	–
COc1cc([C@H]2OC[C@](O)(Cc3ccc(O[C@@H]4O[C@H](CO)[C@@H](O)[C@H](O)[C@H]4O)c(OC)c3)[C@@H]2CO)ccc1O	inactive	inactive	–	–
NC(Cc1c[nH]c2ccc(O)cc12)C(=O)O (configuration not stated)	inactive	inactive	–	–
C=C(C(=O)O)[C@@H]1CC[C@@]2(C)CC[C@@H](O)C(=C)C2C1 (some centres not stated)	inactive	inactive	–	–
CC(C)CC(NC(=O)OCc1ccccc1)C(=O)NC(CC(C)C)C(=O)NC(CCC(=O)O)C(=O)Nc1ccc2ccccc2c1 (stereo not drawn) (Cbz-Leu-Leu-Glu-βNA; configuration not given here)	11.2 µM (active)	11.2 µM (active)	–	–
C=C[C@H]1[C@H](O[C@@H]2O[C@H](CO)[C@@H](O)[C@H](O)[C@H]2O)OC=C(C(=O)OC)[C@H]1CC=O	inactive	inactive	–	–
C=CC1(C)CC=C2C(CCC3C(C)(C(=O)O)CCCC23C)C1 (configuration not stated)	5.62 µM (active)	14.1 µM (active)	–	–
CCC(C)C(=O)OC[C@H]1O[C@H](O[C@H]2O[C@H](CO)[C@@H](O)[C@H](O)[C@H]2O)[C@H](O)[C@@H](O)[C@@H]1O (some centres not stated)	inactive	inactive	–	–
Cc1cc(C(=O)N2Cc3cnn(C)c3Nc3ccccc32)ccc1CNC(=O)N1CCN(Cc2cc(O)cc(O)c2)CC1	inactive	inactive	–	–
CNC(=O)c1ccc2c(c1)CCO[C@H]2CCN1CCN(c2ccc(C(N)=O)cc2)CC1	inactive	inactive	–	–
COc1ccc(-n2c(SCC#N)nc3sc4c(c3c2=O)CCCC4)cc1	inactive	inactive	–	–
CCC(=O)OCC(=O)[C@@]1(OC(=O)CC)[C@@H](C)C[C@H]2[C@@H]3CCC4=CC(=O)C=C[C@]4(C)[C@@]3(F)[C@@H](O)C[C@@]21C	inactive	inactive	–	–
C[C@]12CC/C(=N\OCC(=O)O)C=C1CC[C@@H]1[C@@H]2[C@@H](O)C[C@@]2(C)[C@H]1CC[C@]2(O)C(=O)CO	inactive	inactive	–	–
